# Source: PubChem BioAssay
# Compounds with a hit are over-represented: about 2.6% of the library has one in this group of screens.
# Gli-Sufu antag = Gli-Sufu pathway antagonists, primary screen, luciferase luminescence, Sufu-KO-LIGHT cells, uHTS; Sufu-KO-LIGHT fibroblasts, Gli luciferase reporter luminescence; inhibition, % at 5 µM; 0.74% of 340,000 active; AID 588413, 2011;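 active = inhibition above about 55%, limit read from the data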;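 note: 0% = DMSO-treated cells and 100% = wells with medium but no cells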
# COUP-TFII inh = NR2F2 transcriptional activity inhibitors, primary screen, cell-based, luciferase reporter, HEK293T, luminescence. HEK293T NGFI-A luciferase reporter. 0.7% of 370,000 active. AID 686940, 2013. inhibition, % at 8.6 µM;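 active = inhibition above a per-plate cutoff, mean inhibition of test wells between control levels plus 3 SD, cut at about 38% in these data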;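 note: cells cotransfected with COUP-TFII expression vector driving the NGFI-A reporter; 0% = median of COUP-TF2 test wells and 100% = reporter-only cells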
# Target sequence (P24468 whole entry, looked up): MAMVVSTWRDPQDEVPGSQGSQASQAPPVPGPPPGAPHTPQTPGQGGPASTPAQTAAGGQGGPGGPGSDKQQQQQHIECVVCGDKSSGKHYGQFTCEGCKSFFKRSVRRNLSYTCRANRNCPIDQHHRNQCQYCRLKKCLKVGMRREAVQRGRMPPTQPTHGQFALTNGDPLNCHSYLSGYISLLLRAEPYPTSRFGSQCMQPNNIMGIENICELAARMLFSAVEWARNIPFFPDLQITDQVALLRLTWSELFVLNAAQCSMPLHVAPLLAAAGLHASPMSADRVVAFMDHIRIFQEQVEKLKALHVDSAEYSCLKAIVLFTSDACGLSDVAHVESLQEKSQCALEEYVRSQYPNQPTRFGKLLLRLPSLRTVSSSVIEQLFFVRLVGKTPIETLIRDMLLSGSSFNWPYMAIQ
# 697 NFkB inh = inhibitors of PMA/ionomycin-induced NF-kB reporter, 697 cells, primary screen, B-cell NF-kB inhibitor project, cell-based, luminescence, uHTS. 697 B-cell NF-kB luciferase reporter, 16 h. inhibition, % at 4 µM. 0.33% of 330,000 active. AID 435022, 2010; in the data active = inhibition above about 35%
# Jurkat NFkB inh = inhibitors of induced NF-kB luciferase reporter, primary screen, TCR NF-kB activation inhibitor project, cell-based, luminescence, uHTS; inhibition, % at 4 µM; Jurkat, PMA/ionomycin-induced NF-kB luciferase reporter; 0.53% of 330,000 active; AID 435003, 2010; in the data active = inhibition above about 50%
# H9c2 TAG inh = inhibitors of triacylglycerol accumulation, primary screen, cell-based, uHTS, fluorescence, H9c2; H9c2 cells, Nile Red lipid (TAG) fluorescence; cells loaded with 200 µM oleic acid; inhibition, % at 12.5 µM; 0.66% of 230,000 active;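 active = pattern-corrected inhibition of lipid staining of at least 50% with the nuclear-stain viability signal not falling by more than 50%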;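 note: 0% = DMSO wells and 100% = triacsin C control wells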
# Cardio protect = cardioprotection against H2O2-induced cell death, primary screen, uHTS, H9c2 cells, ATPLite luminescence; protection from H2O2 cell death, % at 20 µM; 0.63% of 360,000 active; H9c2 cardiomyocytes, H2O2 injury protection, 2 h; AID 588492, 2011;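 active = compounds giving at least 50% protection of heart cells from peroxide-induced death in the single-dose screen, raw or plate-pattern-corrected value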;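 note: 0% = DMSO wells with peroxide and 100% = DMSO wells without peroxide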
# Gli antag conf = Gli-SUFU pathway antagonists, confirmation, single concentration, luciferase luminescence, Sufu-KO-LIGHT cells. inhibition, % at 5 µM. Gli luciferase reporter. shares compounds with Gli-Sufu antag. 40% of 2,500 active. AID 602428, 2012;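 active = mean inhibition at 5 µM reaching about 45%, limit read from the data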;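 note: plate controls were DMSO-treated cells for no effect and wells lacking cells for full effect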
# Gli cytotox = cytotoxicity in Sufu-KO-LIGHT cells, confirmation, cytotoxicity control for Gli-SUFU antagonist project, cell-based, ATP luminescence, single concentration. cytotoxicity, % at 5 µM. 32% of 2,500 active. shares compounds with Gli-Sufu antag;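 active = mean cytotoxicity at 5 µM above about 25%, limit read from the data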;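 note: cells exposed to compound overnight for roughly 16 to 18 hours; plate controls were DMSO wells with cells for no effect and medium without cells for full effect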
# Wnt3a cs = Wnt3a reporter signal inhibition, confirmation, counter-screen for Gli-SUFU antagonist project, Wnt-LIGHT cells, luminescence, single concentration; shares compounds with Gli-Sufu antag; Wnt3a-driven luciferase reporter; inhibition, % at 6.25 µM; 20% of 2,500 active; AID 651995, 2013;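 active = mean inhibition above about 25%, limit read from the data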
# VP16 Luc counter = Gal4-VP16 luciferase reporter inhibitors, counter-screen for COUP-TFII antagonist project, cell-based, luminescence, HEK293; shares compounds with COUP-TFII inh; inhibition, % at 8.5 µM; 25% of 2,500 active; AID 687007, 2013; in the data active = inhibition above about 13%
# COUP-TFII conf = NR2F2 transcriptional activity inhibitors, confirmation, cell-based, luciferase reporter, HEK293, triplicate; shares compounds with COUP-TFII inh; HEK293 NGFI-A luciferase reporter, luminescence; AID 687008, 2013; 45% of 2,500 active; inhibition, % at 8.5 µM;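 active = mean inhibition over three repeats above a set limit taken from the earlier primary screen, cut at about 38% in these data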;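 note: 100% = cells given the luciferase reporter alone without the COUP-TF2 vector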
# Starred values were filed as active, the others as inactive; . = not tested or not shown; ! = not active in a repeat.
SMILES,Gli-Sufu antag,COUP-TFII inh,697 NFkB inh,Jurkat NFkB inh,H9c2 TAG inh,Cardio protect,Gli antag conf,Gli cytotox,Wnt3a cs,VP16 Luc counter,COUP-TFII conf
Cc1cccc(-n2ncc3c(N(C)C4CCCCC4)ncnc32)c1,55.6*,87.2*,-79.2,27.2,-8.4,-33.1,76.4*,68.9*,99.0*,48.6*,92.3*
CCC(=O)N1CCc2cc(Br)cc(S(=O)(=O)N3CCCC(C(=O)NC(C)(C)C)C3)c21 (stereo not drawn),-8.7,4.3,-3.3,3.2,.,3.3,.,.,.,.,.
COc1ccccc1N(C(=O)c1snc(C(N)=O)c1N)C(C(=O)NCc1ccccc1)c1ccc(O)cc1 (stereo not drawn),0.7,-10.2,9.7,-2.0,.,2.2,.,.,.,.,.
CC(Sc1nc2ccccc2c(=O)n1C)C(=O)N(C)C1CCCCC1 (stereo not drawn),71.9*,46.3*,-51.3,23.3,-13.1,-9.0,61.3*,17.6,10.2,6.4,26.2
O=C(Cn1cnc2ccccc21)Nc1ccc(SC(F)F)cc1,65.1*,69.7*,-22.1,42.6,-21.9,-22.4,56.8*,37.2*,-7.4,-4.5,45.9*
COc1ccc(-n2ncc3c(N(C)C4CCCCC4)ncnc32)cc1,60.3*,88.5*,-162.1,-5.0,1.0,-15.1,79.6*,77.5*,99.0*,74.5*,94.2*
CS(=O)(=O)N1CCc2cc(-c3csc(NC(=O)C(c4ccccc4)c4ccccc4)n3)ccc21,-0.3,-9.4,-10.0,2.6,.,-7.8,.,.,.,.,.
COCC(C)n1c(C)cc(C(=O)COC(=O)c2cc(=O)[nH]c3ccccc23)c1C (stereo not drawn),50.7,62.3*,-7.9,-7.0,-6.2,-21.2,69.0*,26.2*,80.8*,2.7,58.0*
COCC(C)n1c(C)cc(C(=O)COC(=O)c2n[nH]c3ccccc23)c1C (stereo not drawn),3.5,8.2,-123.9,-66.1,0.7,-33.9,.,.,.,.,.
CCOc1ccc(-n2c(SCC(=O)Nc3ccc(OCc4ccccc4)cc3)nnc2-c2ccc(Cl)cc2)cc1,.,-4.7,.,.,.,.,.,.,.,.,.
Cc1c(F)cccc1NS(=O)(=O)c1ccc2c(c1)n(C)c(=O)c(=O)n2C,52.7,-18.4,11.0,-1.5,.,3.0,6.8,9.5,-21.5,.,.
O=C(NCC(c1ccco1)N1CCCC1)c1ccc(Cl)c(S(=O)(=O)N2CCc3ccccc32)c1 (stereo not drawn),66.7*,66.0*,-15.6,47.5,-11.0,-19.3,59.5*,33.8*,27.6*,7.1,50.0*
C[n+]1c2n(c3ccccc31)N=C(c1ccccc1)CS2,60.1*,39.6*,-28.6,-0.4,-20.8,-9.0,71.6*,28.3*,-13.5,-1.0,46.6*!
C=CCN(CC#Cc1ccc(C(F)(F)F)cc1)Cc1ccc(OC)cc1OC,.,-1.1,.,.,.,.,.,.,.,.,.
CC(C)C[C@H]1COc2cccc(F)c2S(=O)(=O)N1,.,2.6,.,.,.,.,.,.,.,.,.
Cc1nc2ccccc2cc1OCc1ccc(Cl)cc1,53.4,49.6*,-17.5,23.8,.,-18.3,50.1*,36.9*,4.0,-60.9,28.8
CN(Cc1cn(CC2CCCCC2)nn1)S(=O)(=O)c1ccccc1Br,.,6.6,.,.,.,.,.,.,.,.,.
